Measurements published in PubChem BioAssay AID2315 (National Center for Advancing Translational Sciences (NCATS), 2010).
Among all 290,000 compounds or so, about 27,000 (9.3%) were called active. Rule as the data show it: active = inhibition mostly above about 28% (no sharp cut-off); inactive = mostly below about 43%. The full list was thinned out, with actives kept by preference.

experiment: A qHTS for Small Molecule Inhibitors of Shiga Toxin; settings: Vero cells, Shiga toxin protein synthesis inhibition reporter; at 38.7 µM, stronger effect = higher value; also: 0% is about no effect

SMILES	inhibition
O=C(COC(=O)/C(=C/c1cccs1)c1cccs1)NCc1ccccc1Cl	13.7% (inactive)
CCCc1cc(-c2n[nH]c(=S)n2CC)c2ccccc2n1	-6.2% (inactive)
CCn1c(=O)c(=O)[nH]c2c(=O)oc3ccc(S(=O)(=O)Nc4ccc(OC)cc4)cc3c21	-7.69% (inactive)
CCOC(=O)C1CCN(C(=O)COc2cccc3ccccc23)CC1	34.7% (active)
CCOc1ccc2[nH]c(C(=O)N/N=C/c3cccc(OC)c3OC)cc2c1	14% (inactive)
COc1ccc(Cc2nc(-c3ccccn3)no2)cc1OC	56.5% (active)
CC(=O)Nc1ccc(NC(=O)[C@@H](NC(=O)c2cccc(C)c2)C(C)C)cc1	-2.98% (inactive)
COc1ccc(N2CCN(C(=O)c3ccc(N4CCCCS4(=O)=O)cc3)CC2)cc1	3.75% (inactive)
COC(=O)c1ccc(NC(=O)c2cc(Cl)ccc2OC)cc1	1.91% (inactive)
COc1cccc(CCNC(=O)c2cccc(NC(=O)C3=C(C)OCCS3)c2)c1	-2.41% (inactive)
COc1ccc(C(CNC(=O)COc2ccc([N+](=O)[O-])cc2)N2CCCCC2)cc1 (stereo unspecified)	-4.67% (inactive)
Cc1ccc2cc(/C=N/NC(=O)[C@@H]3CCCN3)c(Cl)nc2c1	54.3% (active)
C=CCN1CCN(C(=O)CCCc2ccccc2)CC1	9.38% (inactive)
CCN(CC)c1ccc(C(=O)NNC(=O)CCc2nc3ccccc3c(=O)[nH]2)cc1	10.9% (inactive)
COCCNC(=O)c1snc2ccc(Cl)cc12	51.4% (active)
O=C(CCl)N(Cc1cccc([N+](=O)[O-])c1)c1cccc(Cl)c1	-27.9% (inactive)
C=CCNC(=O)c1ccccc1SCc1c(C)noc1C	-38.8% (inactive)
Cc1nn(CC2CC2)c(=O)n1N(C)c1ncc(C(F)(F)F)cc1Cl	-23.8% (inactive)
NNC(=O)c1nnn(-c2nonc2N)c1CN1CCCC1	-1.91% (inactive)
CCCCNC(=O)c1cn(CC)c2cc(N3CCN(C(=O)c4ccco4)CC3)c(F)cc2c1=O	-7.36% (inactive)
O=C(CSc1ccc(-c2cccs2)nn1)Nc1ccccc1F	32.3% (inactive)
Cc1cccc([C@@H]2[C@@H]3C(=O)N(Cc4ccccc4)C(=O)[C@@H]3[C@]3(C)C(=O)N(c4ccc(Br)cc4)C(=O)N23)c1	10.9% (inactive)
Cc1ccc(NC(=O)CN2CCC(C(N)=O)CC2)cc1[N+](=O)[O-]	26% (inactive)
COC(=O)c1[nH]c2ccccc2c1NC(=O)CN1CCCc2ccccc21	25.1% (inactive)

SMILES	inhibition
COc1ccccc1N1CCN(S(=O)(=O)c2ccc3c(c2)NC(=O)CS3)CC1	16.6% (inactive)
Nc1cccc2c1C(=O)N(Cc1nnc(-c3ccccc3Br)o1)C2=O	18.9% (inactive)
c1cnc(Nc2nc(-c3ccc4ccccc4c3)cs2)nc1	154% (active)
COc1cccc(NC(=O)Cn2c3ccc(F)cc3c3nc4n(c(=O)c32)CCS4)c1	-1.58% (inactive)
OC(COc1ccc2ccccc2c1)Cn1cncn1 (stereo unspecified)	11% (inactive)
COc1ccccc1C1=Nc2cccc3cccc(c23)N1	-3.03% (inactive)
CCc1ccc(S(=O)(=O)N/N=C\c2ccc([N+](=O)[O-])o2)cc1	9.6% (inactive)
CCN1CCN(c2sc(S(C)(=O)=O)nc2S(=O)(=O)c2ccc(Cl)cc2)CC1	-2.05% (inactive)
CCCOc1ccc(-c2c(C(=O)N/N=C/c3ccco3)nnn2-c2nonc2N)cc1	-3.97% (inactive)
COc1ccc(C2CC(c3cccs3)=NN2C(=O)CCC(=O)O)cc1OC (stereo unspecified)	-4.61% (inactive)
CCc1ccc(NC(=O)N2CCN(c3ccccc3)CC2)cc1	20.1% (inactive)
O=C(N/N=C1\CCSC1)c1cc(Cl)ccc1O	35.8% (active)
CC(C)(C)NC(=O)NC(=O)COC(=O)CCC1CCCCC1	-9.95% (inactive)
CCCSc1nsc(N)n1	11% (inactive)
CCOC(=O)/C(C#N)=C\c1c(C)cc(C)c(COC(C)=O)c1C	30.8% (active)
c1ccc(CCc2nc(-c3ccncc3)no2)cc1	60.1% (active)
O=C(Nc1ccc(N2CCCC2=O)cc1)c1cncc(Br)c1	-22% (inactive)
CCCCSc1nnc(-c2ccc(C)cc2)o1	63.2% (active)
Cc1ccc(CNC(=O)c2ccc(CS(=O)Cc3cccc(Cl)c3)o2)cc1 (stereo unspecified)	-5.59% (inactive)
Cc1ccccc1NC(=O)NCC1CCN(Cc2cccc(Cl)c2)CC1	-1.26% (inactive)
N=c1c2c(-c3ccccc3)c(-c3ccccc3)n(Cc3ccccc3)c2ncn1CCCO	-13.5% (inactive)
Nc1nc(-c2ccccc2)cc(-c2ccccc2)n1	30.7% (active)
COc1ccc(NC(=O)C2C3CCC(O3)C2C(=O)O)cc1OC (stereo unspecified)	-5.78% (inactive)
O=C(N/N=C/c1ccccn1)c1cccnc1	39.2% (active)

SMILES	inhibition
C/C(=N\NC(=O)Cc1ccccc1[N+](=O)[O-])c1cccnc1	-10.2% (inactive)
Cc1ccc(NC(=O)c2cc(-c3ccccc3O)n[nH]2)cc1C	40.6% (inactive)
CCC(C)(C)NC(=O)CN(C(=O)C(=O)Nc1ccc2c(c1)OCCO2)C(C)(C)CC	15.3% (inactive)
CC(=O)c1c(C)[nH]c(C(=O)OCC(=O)NCCC(C)C)c1C	-4.2% (inactive)
NNc1nc2c(Cl)cccc2s1	69.4% (active)
O=C(NCc1ccc2c(c1)OCO2)c1ccc(Cl)s1	50.7% (inactive)
CCN(C(=O)Cc1c(C(=O)O)n(CC)c2ccccc12)c1ccccc1C	1.61% (inactive)
CC(=O)Oc1cc2c(C(=O)NCCN3CCOCC3)c(C)oc2c2ccccc12	44.7% (active)
O=C(CCc1nnc(CCCCc2ccccc2)o1)NC(c1cccnc1)C(F)(F)F (stereo unspecified)	-12.1% (inactive)
O=C(O)c1cccc(N=NN2CCCCCC2)c1	139% (active)
COc1ccc(C(=O)CSc2nnnn2C)c(OC)c1	32.4% (inactive)
CCCc1ccc(OCC(=O)NNC(=S)NC(=O)c2ccco2)cc1	-7.48% (inactive)
Cc1ccc(CN2CCN(c3ncccn3)CC2)c(C)c1	6.99% (inactive)
O=S1(=O)N=C(N(CCO)/N=C/c2ccccc2F)c2ccccc21	-5.12% (inactive)
CCN1CCN(C2CCCCC2NS(=O)(=O)c2ccc(Cl)cc2)CC1 (stereo unspecified)	-12.5% (inactive)
CCC(C)Cn1c(O)cc2nn(-c3nc4ccccc4s3)c(=O)c-2c1C (stereo unspecified)	29.1% (inactive)
COc1ccc(OCc2cc(C(=O)NCC3(C)COC3)no2)c(Cl)c1	75.4% (active)
COc1ccc(CCC(C)N2CCc3ccccc3C2)cc1 (stereo unspecified)	-6.15% (inactive)
CCCCOc1ccc(-c2ncc(C(=O)OCC)c(N)n2)cc1	21.7% (inactive)
CCc1nnc(NC(=O)c2sc3nc(C)cc(COC)c3c2N)s1	53.1% (inactive)
COc1ccccc1CCNS(=O)(=O)c1cc2c3c(c1)C(C)C(=O)N3CCC2 (stereo unspecified)	-4.37% (inactive)
c1ccc(CSc2nnc(-c3ccco3)c(-c3ccco3)n2)cc1	-7.92% (inactive)
COc1ccccc1NC(=O)C(C)OC(=O)CC1CCCC1 (stereo unspecified)	-16.1% (inactive)
CCCOC(=O)Nc1ccccc1C(N)=O	-12.3% (inactive)

SMILES	inhibition
O=C(Cc1ccccc1)N1CCN(S(=O)(=O)c2ccc([N+](=O)[O-])cc2)CC1	-23.6% (inactive)
CCOC(=O)c1[nH]c2c(c1C)C(=O)CC(c1ccc(N(C)C)cc1)C2 (stereo unspecified)	2.86% (active)
Cc1ccc(-c2ccc(/C=N/NC(=O)CN3CCOCC3)o2)cc1[N+](=O)[O-]	-4.74% (inactive)
COc1ccc(C(=O)Nc2c(N)nc(SCC(=O)Nc3ccc(C(C)=O)cc3)[nH]c2=O)cc1	-1.66% (inactive)
CCCCN(CC)CCNC(=O)CCNC(=O)Cn1ccc2ccccc2c1=O	-4.87% (inactive)
O=C1CCC/C(=N\NC(=O)NC2CCCCC2)C1	-0.774% (inactive)
CN1C/C(=C/c2cccs2)C(=O)/C(=C\c2cccs2)C1	66.1% (inactive)
C(=N\n1cnnc1)/c1cccnc1	2.15% (inactive)
Cc1nc2nc[nH]n2c(=O)c1C/C=C/c1ccccc1	-3.93% (inactive)
Cc1ccc(-c2csc(NC3OC(=O)c4ccccc43)n2)cc1 (stereo unspecified)	30% (active)
O=C1NN(c2ccccc2)C(=O)/C1=C/c1ccc(-c2cccc(C(=O)O)c2)o1	18.2% (inactive)
C/C(CC(=O)Nc1cccc(F)c1)=N\NC(=O)C(=O)NC1CCCCC1	-4.86% (inactive)
Cc1ccc(-c2ccc(=O)n(Cc3ccc(F)cc3Cl)n2)cc1	-3.36% (inactive)
O=C(Nc1sc2c(c1C(=O)O)CCC2)c1ccccc1F	15% (inactive)
Cc1cccc(CSc2nnc(C)c(=O)n2N)c1	-13% (inactive)
CC1CCCN(CCCNC(=O)CN2C(=O)COc3ccc(S(=O)(=O)N4CCOCC4)cc32)C1 (stereo unspecified)	-5.12% (inactive)
CN1CCN(CC(=O)Nc2cccc([N+](=O)[O-])c2)CC1	-12.8% (inactive)
COc1cc(C)c(C)cc1S(=O)(=O)N1CCCc2ccccc21	16.5% (inactive)
COc1ccc(C=Nc2cccc3ncccc23)cc1	-17.4% (inactive)
O=c1ccc2cc(S(=O)(=O)NCCCc3ccccc3)ccc2[nH]1	3.55% (inactive)
C[C@@H]1CC[C@@]2(OC1)O[C@H]1C[C@H]3[C@@H]4CC=C5C[C@@H](O)[C@H](O)C[C@]5(C)C4CC[C@]3(C)[C@H]1[C@@H]2C (stereo partly specified)	-6.76% (inactive)
COc1ccc([N+](=O)[O-])cc1NCC(=O)c1ccc(C)cc1	17.1% (inactive)
CCCn1nnc2sc3c(c2c1=O)CCC(C)C3 (stereo unspecified)	90.4% (active)
O=C(Nc1cc2ccccc2oc1=O)C1CCCCC1	55.5% (active)
